Bioassay records: PubChem, National Center for Advancing Translational Sciences (NCATS)
Most compounds without a hit are left out; they make up all but 11% or so of the library.
Pf growth 48h – inhibits P. falciparum growth in the first generation, 48 h. P. falciparum luciferase growth in erythrocytes, 48 h. Potency, µM (doses to about 28.7 µM), for inactives: at the highest dose activity change, negative = inhibition, usual class: inhibitors. actives 5.9% (n = 310,000)
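Here the parasites carry a stable luciferase gene and grow inside erythrocytes in Albumax-based RPMI medium with compound for one erythrocytic cycle. Activity is scored as loss of luminescent signal.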
Pf growth 96h – inhibits malaria parasite growth, 96 h; P. falciparum luciferase reporter growth, 96 h; Potency, µM (titrated, usually from 28.7 µM), without a hit: at the top dose activity change, negative = inhibition, most hits filed as inhibitors; actives 6.9% (n = 320,000); AID 504834
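Cell-based qHTS: luciferase-tagged P. falciparum in erythrocytes (2% hematocrit, 0.05% parasitemia final) incubated with compounds for 96 hours, 37 C, 5% CO2; luciferase detection reagent then added and luminescence measured.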
HCV inh – blocks hepatitis C virus; Huh7.5.1 HCVcc-Cre infection, luciferase reporter, 44 h; Potency, µM (series often up to 41.8 µM), without a hit: at the highest dose activity change, negative = inhibition, actives largely listed as inhibitors; actives 3.4% (n = 340,000)
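HCVcc-Cre virus at an moi near 0.5 was added right after compound to cells cultured 4 h from seeding (1,000 cells/well). Luciferase activity was determined 44 h later, 15 min after substrate addition at RT.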
AMA1-RON2 inh – disrupts binding of P. falciparum AMA1 to RON2; AlphaScreen AMA1-biotinylated RON2 peptide binding; Potency, µM (doses to about 58.2 µM), inactives show at the top dose activity change, negative = inhibition, actives largely listed as inhibitors; actives 0.2% (n = 360,000);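 further: 0% = vehicle wells and -100% = peptide control; nearly all actives have a fitted effect of over 45% in size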
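AMA1 (3D7) with his tag at 25 nM final met compounds first, then biotinylated RON2 peptide at 25 nM; detection used donor plus acceptor beads, 10 µg/mL apiece, read by AlphaScreen after 30 min at room temperature.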
Starred values were filed as active, the others as inactive; u = inconclusive; x = no result shown; [ ] = another dose, or the depositor's remark. The call rests on the fitted dose curve; in most records, active means well fitted curve in the direction sought with a large enough effect; inconclusive means small, poorly fitted or top-dose-only effect, or another doubt; inactive means no such curve, though single readings can be large; an effect the other way counts as inactive or inconclusive. Unless noted, on the % scale 0 is the no-effect control and ±100 the full control effect; potency means the concentration at half of the fitted maximal effect.

SMILES	Pf growth 48h	Pf growth 96h	HCV inh	AMA1-RON2 inh
COc1cc(NC2CCCCC2O)c2nc(-c3ccc(Cl)cc3)ccc2c1 (stereo not given)	1.9µM*	1.9µM*	u	60%
CCN1C(=O)[C@@H]2Cc3c([nH]c4ccccc34)C(c3ccc(OC)cc3)N2C1=S (stereo not given in full)	15µM*	u	u	-14%
O=C(NC(=S)NCCCN1CCOCC1)c1cccc2ccccc12	u	6.6µM*	2%	-15%
COc1cc(OC)cc(C(=O)NC2CCN(CC(=O)Nc3cccc4ccccc34)CC2)c1	u	u	-15%	-7%
COc1cc(N2CCCC2)c(OC)cc1C=O	9%	-30%	11µM*	-5%
N#Cc1ccc(N/N=C/c2cn(-c3ccccc3)nc2-c2ccccc2)c([N+](=O)[O-])c1	u	0.52µM*	6%	-3%
CC1Cc2nc(SCC(=O)NCC3CCCO3)n(-c3ccc(F)cc3)c(=O)c2S1 (stereo not given)	8.3µM*	3.7µM*	28%	-8%
O=C(Nc1ccccc1C(=O)NCc1ccco1)Nc1cccc2ccccc12	u	-31%	11µM*	-9%
O=C1CCCN1CCC1CCN(C2CC(=O)N(Cc3ccc(N4CCCC4=O)cc3)C2=O)CC1 (stereo not given)	u	x	8%	0%
NC(=O)c1ccc(NC(=O)COC(=O)C2CCN(S(=O)(=O)c3cccs3)CC2)cc1	x	x	-10%	-1%
COc1ccc(CN2CCN(c3ccc(F)cc3)CC2)c(OC)c1OC	-5%	23%	u	-10%
O=C(CCc1ccc(Oc2cc([N+](=O)[O-])cc([N+](=O)[O-])c2)cc1)N1CCCCCC1	7.4µM*	u	u	u
CCCCN(C)CCOc1ccccc1OCC	11%	u	-3%	-17%
COCC(C)n1c(SCC(=O)Nc2sccc2C(N)=O)nc2ccccc2c1=O (stereo not given)	9.3µM*	u	u	-12%
Cc1cc(CNC(=O)COc2ccc(F)cc2F)c2ccccc2n1	6%	-11%	u	20%
OC(c1cccc(Cl)c1)c1ncc(-c2cccc(C(F)(F)F)c2)[nH]1 (stereo not given)	x	x	x	-6%
COc1ccc(NC(=O)c2cc(-c3cc(OC)c(OC)c(OC)c3)nc3ccccc23)cc1OC	13µM*	u	u	-7%
CCn1c(O)c(/C=N/N=C/c2ccc(OC)cc2)c2cc(C3=NNC(=O)CC3)ccc21	0%	5%	u	-19%
CCCCC(=O)NC(c1ccc(N(C)C)cc1)c1ccc2cccnc2c1O (stereo not given)	u	47%	4µM*	-81%
COc1ccc(CC(=O)Nc2cc(S(=O)(=O)N3CCCCC3)ccc2OC(C)C)cc1OC	x	x	x	-2%
COc1ccc(-c2[nH]ncc2Oc2ccccc2OC)c(O)c1	u	-13%	-25%	11%
O=C(NC1CCCCC1)c1ccc(-c2ccccc2)cc1	x	x	0%	-6%
CC(NC(=O)c1ccc(C#N)cc1)C1CC2CCC1C2 (stereo not given)	3%	43%	1%	12%
COc1cccc(C(=O)NCC(c2cccnc2)N2CCN(c3ccccc3OC)CC2)c1 (stereo not given)	12µM*	u	u	1%
Cc1ccc(CNC(=O)c2ccc(CNc3c(N4CCCC4)c(=O)c3=O)cc2)cc1	x	-11%	3%	5%
SMILES	Pf growth 48h	Pf growth 96h	HCV inh	AMA1-RON2 inh
COc1ccc(/C=N/NC(=O)c2cccnc2)cc1CN1CCc2cc(OC)c(OC)cc2C1C (stereo not given)	u	u	-15%	5%
O=C(CN(C(=O)Cn1nnc(-c2cccs2)n1)c1cnc2ccccc2c1)NCC1CCCO1 (stereo not given)	u	15µM*	-3%	-1%
CC1(C)CC2(CCO1)OC(=O)CC2C(=O)Nc1cccc2ccccc12 (stereo not given)	x	201%	-4%	-11%
O=C(CCCCn1c(=O)c2ccccc2n(Cc2ccc(F)cc2)c1=O)NCc1ccco1	u	3.3µM*	u	1%
CCC(C)NC(=O)C1CCN(S(=O)(=O)c2ccc(Br)s2)CC1 (stereo not given)	u	10µM*	-8%	-10%
CNC(=O)CSc1nc2nn(-c3ccccc3)c(=O)c-2c2n1CCCCC2	u	u	5%	6%
